Source: PubChem (The Scripps Research Institute Molecular Screening Center)
MITF inh – human MITF inhibition, primary screen | O75030 | inhibition, % at 2.6 µM | 650,000 compounds, 0.91% hits | AlphaScreen MITF homodimerization, bead proximity signal; in the data active means inhibition above about 50%;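 further: 0% = vehicle wells with protein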
Target sequence (O75030 whole entry, looked up): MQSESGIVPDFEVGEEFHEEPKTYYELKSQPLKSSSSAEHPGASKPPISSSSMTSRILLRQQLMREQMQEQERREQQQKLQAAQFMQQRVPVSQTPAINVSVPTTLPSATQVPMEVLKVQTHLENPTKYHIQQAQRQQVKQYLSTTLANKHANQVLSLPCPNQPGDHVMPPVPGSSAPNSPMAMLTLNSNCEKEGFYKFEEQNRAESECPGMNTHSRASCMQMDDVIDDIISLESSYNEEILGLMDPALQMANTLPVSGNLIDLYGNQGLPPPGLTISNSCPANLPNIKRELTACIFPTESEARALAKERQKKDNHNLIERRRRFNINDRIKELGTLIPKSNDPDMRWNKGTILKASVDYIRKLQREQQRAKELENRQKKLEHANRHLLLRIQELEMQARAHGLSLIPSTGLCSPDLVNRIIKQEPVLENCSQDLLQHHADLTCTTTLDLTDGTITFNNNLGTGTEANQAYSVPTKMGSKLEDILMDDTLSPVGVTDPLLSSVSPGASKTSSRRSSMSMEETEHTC
FBW7 activator – activators of human E3 ligase FBW7; Q969H0; AlphaScreen FBW7–phospho-cyclin E peptide binding, activator screen; normalized activity (activation), % at 26.1 µM; 650,000 compounds, 0.13% hits; AID 1259310; in the data active means normalized activity above about 1.9%;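 further: purified mutant Fbw7 with reduced substrate affinity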
TEAD-YAP block – TEAD-YAP interaction inhibition | 640,000 compounds, 1.4% hits | HEK-TIYL cells, TEAD-Gal4/YAP UAS-luciferase luminescence | inhibition, % at 9.12 µM | AID 1259422; in the data active means inhibition above about 32%;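 further: 0% = median of test compound wells and 100% = reference inhibitor wells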
GPR151 ag – activates the human receptor GPR151; Q8TDV0; PathHunter beta-arrestin GPR151 cells, luminescence; activation, % at 11.2 µM; 650,000 compounds, 1% hits; in the data active means activation above about 4.9%;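 further: 0% = median of compound wells and 100% = cells with positive control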
GPR151 conf act – confirmation of human GPR151 activators; shares compounds with GPR151 ag; GPR151 PathHunter beta-arrestin cells, luminescence, 90 min; % of EA-reagent control over plate median; activation, % at 11.2 µM; 6,700 tested, under 10 active;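 active means mean percent activation across replicates above the confirmation screen cutoff of 4.91%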
GPR119 ag – GPR119 activation, counter-screen for GPR151 activators. AID 1508611. 6,700 compounds, 0.3% hits. activation, % at 11.2 µM. GPR119 PathHunter beta-arrestin cells, luminescence, 90 min; 0 = compound-well median, 100 = enzyme-acceptor control. shares compounds with GPR151 ag;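 active means mean percent activation in the counterscreen above 29.09%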;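 further: counterscreen on off-target GPR119 to flag nonselective hits from the GPR151 activator screen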
Starred values were filed as active, the others as inactive; · = no result given. Hits are enriched below; roughly 3.5% of the tested compounds scored in any of these assays.

SMILES	MITF inh	FBW7 activator	TEAD-YAP block	GPR151 ag	GPR151 conf act	GPR119 ag
COC(=O)c1sc2cc([N+](=O)[O-])cc(Sc3ccccc3)c2c1-n1cccc1	-11	0	-14	5.7*	0	-8
CC(=O)c1c(C)[nH]c(C(=O)N2CCN(c3ccccc3)CC2)c1C	14	0	5	13*	-1	-3
COCCn1c(SCc2ccc(F)cc2)nc2c([nH]c3ccccc32)c1=O	5	0	-8	1	·	·
CC(C)COC(=O)Nc1nnc(Cc2cccs2)s1	1	0	-44	1	·	·
COc1ccc(NC(=O)N2CCN(C/C=C/c3ccccc3)CC2)cc1OC	13	0	12	14*	0	-9
CCOc1ccc(S(=O)(=O)N2CCN(C)CC2)cc1-c1nc2c(C(C)(C)C)nn(C)c2c(=O)[nH]1	-6	0	4	5.1*	0	9
CC1(C)CC2(CC(C)(C)N1)NC(=O)NC2=O	-4	0	-1	1	·	·
COCCO[C@H]1[C@H](NC(=O)C(C)C)c2ccccc2C12CCN(C(=O)CCC(C)C)CC2	21	0	4	5.2*	0	8
COc1ccc(C2C(C(=O)OCC(C)C)=C(C)NC3=C2C(=O)CC(c2ccc(Cl)cc2)C3)cc1 (stereo unspecified)	-13	1	6	5.5*	1	4
CCOC(=O)c1nn(CCO)c2c1CN(C1CCCC1)CC2	13	0	4	0	·	·
CCOC(=O)c1c(NC(=O)CSc2nnc(CNC(=O)c3cc(OC)cc(OC)c3)n2Cc2ccccc2)sc2c1CCCC2	-9	0	-4	5.0*	0	-8
Cc1nn(C)cc1CN1CCC(CO)(CCOc2ccccc2)CC1	4	0	5	11*	1	8
Cc1cccc(NS(=O)(=O)c2ccc3c4c(cccc24)C(=O)N3)c1	-8	0	8	1	·	·
CCOc1ccccc1NC(=O)C1CCN(S(=O)(=O)c2c(C)[nH]c(=O)[nH]c2=O)CC1	-4	0	4	3	·	·
C[C@@H]1CN(Cc2ccc3c(c2)CN(Cc2ccc4c(c2)CCO4)CCO3)C[C@H](C)O1	-1	0	-13	6.5*	0	4
Cc1c(C(=O)N2CCCC2)sc2ncn(Cc3ccccc3F)c(=O)c12	2	0	7	5.3*	1	16
COc1ccc(C(=O)NCCOc2cc(C)cc(C)c2)cc1OC	12	0	11	-1	·	·
O=C(CCN1C(=O)C2C3C=CC(C3)C2C1=O)N1CCN(c2ccccc2F)CC1 (stereo unspecified)	13	0	3	5.1*	0	-6
CCC1(C2CCN(Cc3ccoc3)CC2)NC(=O)N(CCc2ccc(OC)cc2)C1=O (stereo unspecified)	-17	0	3	14*	0	7
CNC(=O)c1c(NC(=O)c2cccc(C)c2)sc2c1CCC2	17	1	-32	0	·	·
C=CCN1C(=O)CSC1=S	-14	0	5	-1	·	·
CN(CC(=O)c1ccc2cc[nH]c2c1)Cc1ccccc1	14	1	-20	5.3*	0	-7
Cc1ccc(NC(=O)NCC2(O)CCCC2)cc1C	12	0	-29	7.5*	1	-3
COc1ccc(N2C(=O)/C(=C/c3cccs3)C(=O)NC2=S)c(OC)c1	8	0	8	5.2*	0	2
CCOC(=O)C1=C(C)N=c2s/c(=C/c3cc(Br)ccc3O)c(=O)n2C1c1cc(OC)ccc1OC (stereo unspecified)	15	1	0	1	·	·
SMILES	MITF inh	FBW7 activator	TEAD-YAP block	GPR151 ag	GPR151 conf act	GPR119 ag
C/C=C(\C)CN1CCc2nnc(CNC(=O)CCc3cccnc3)n2CC1	9	0	5	15*	0	-4
O=C(COC(=O)c1ccccc1)c1ccc2ccccc2c1	0	0	6	5.4*	-1	-18
O=C(Nc1ccccc1N1CCCC1)c1ccccc1[N+](=O)[O-]	3	0	-1	5.8*	1	6
Cc1ccc2ccc(C(Nc3ccccn3)c3ccc(N(C)C)cc3)c(O)c2n1 (stereo unspecified)	14	0	6	0	·	·
COc1cccc(C(=O)COC(=O)c2ccc3c(c2)OCO3)c1	-10	0	-3	5.3*	0	2
COc1ccc(-n2ccnc2CN2CCN(C(C)C)C(CCO)C2)cc1 (stereo unspecified)	5	0	-1	5.0*	0	-9
COc1ccc(OC)c(S(=O)(=O)N2CCN(CC(=O)c3ccco3)CC2)c1	3	0	3	6.8*	0	-7
O=C(CSCCc1ccccn1)Nc1ccccc1Cl	2	0	-13	8.0*	0	0
COC(=O)c1cc(C)sc1NC(=O)/C=C/C(=O)O	-8	0	6	-2	·	·
COc1ccccc1-c1ccc(SCC(=O)NCc2ccco2)nn1	2	-1	4	3	·	·
CCN(CC)c1nc(NCCCN2CCCC2=O)nc(NC2CC2)n1	-1	0	-7	5.1*	0	-4
C=CCCC(=O)NCc1cc(NS(=O)(=O)c2ccccc2Cl)cc(C(=O)OC)c1	1	1	3	0	·	·
COc1ccc(N2CCN(S(=O)(=O)c3ccccc3C(F)(F)F)CC2)cc1	0	0	2	5.1*	0	1
COc1ccc(OCCCNC(C)c2ccccc2)cc1 (stereo unspecified)	-5	0	-4	-1	·	·
COCCNC(=O)c1oc2ccc3c(c2c1C)C(=O)CC1(CCCCC1)O3	-3	0	0	0	·	·
CCn1nc(C)c(CNc2nncc(-c3cccc(Cl)c3)n2)c1C	-11	0	-18	-2	·	·
O=C(c1nc2sccn2c1CNCCc1cccnc1)N1CCCC1	0	0	7	12*	0	7
CCOC(=O)C(CC1=CNC2C=CC=CC12)NC(=O)CN1C(=O)c2ccccc2C1=O (stereo unspecified)	-6	0	-6	7.7*	0	11
COc1ccc(S(=O)(=O)Nc2cc(S(N)(=O)=O)ccc2C)cc1	-2	0	3	2	·	·
CC(=O)n1nc(NCc2ccccc2)nc1NCc1ccccc1	-6	0	-1	0	·	·
Cc1ccc(C)c(N2CCN(C(=O)c3ccc(S(=O)(=O)c4ccccc4Cl)c([N+](=O)[O-])c3)CC2)c1	5	0	8	2	·	·
CC(C)(C)C1CCC(OC(=O)CCC(=O)N2CCCCC2)CC1 (stereo unspecified)	-9	0	-44	11*	0	4
COc1ccc(CN2CCSCC2)cc1OCc1ccccc1	15	0	-2	0	·	·
O=C(Cn1cc([N+](=O)[O-])cn1)n1cccn1	-6	0	-4	5.5*	-1	-11
CC(O)CNc1nc2c(c(=O)n(C)c(=O)n2C)n1Cc1ccccc1F (stereo unspecified)	-4	0	11	1	·	·
Cc1csc(NC(=O)CSc2nc(-c3ccco3)nc3c2c(=O)n(C)c(=O)n3C)n1	-4	0	-8	6.6*	0	2
COc1ccc(CNC(=O)c2ccc(NS(C)(=O)=O)cc2)cc1	-2	0	4	4.9*	1	12
